“And” between values parts separate entries of the source, which are not always exact repeats. Identical values can stand only once. Records with an inconclusive call do not appear. Some compounds were tested as several samples or in several runs, with calls that do not always agree. The source made the active and inactive calls. How the source made its calls, unless noted: active means hit-call score of the fitted dose curve at least 0.9, where 1 is the maximum; inactive means score below 0.9.
Assays:
[1] = ATG_TAL_CIS: Attagene CIS-FACTORIAL HepG2 Assay for human TAL Basal Promoter (AID 2282966); settings: HepG2 Attagene cis-factorial TAL promoter reporter; actives raise or lower the signal;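 further: background control endpoint measuring basal TAL promoter reporter mRNA not a specific factor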
Outline: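 Endogenous transcription-factor activity is sensed in HepG2 cells through transfected cis-promoter reporter constructs. After 24 h dosing, reporter transcripts are quantified by RT-PCR and capillary electrophoresis. Gain or loss of signal is fitted relative to DMSO.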

[2] = ATG_TGFb_CIS: Attagene CIS-FACTORIAL HepG2 Assay for human Transforming Growth Factor (TGF) (AID 2282967); settings: HepG2 Attagene CIS TGFb reporter, mRNA transcription; actives raise or lower the signal
Outline: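 Endogenous TGFB1-linked transcription factor activity read as reporter mRNA via RT-PCR and capillary electrophoresis, 24 h after dosing transiently transfected HepG2 cells. Gain or loss of signal fitted relative to DMSO.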

[3] = ATG_VDRE_CIS: Attagene CIS-FACTORIAL HepG2 Assay for human Vitamin D Receptor Element (VDRE) (AID 2282968); settings: HepG2 VDRE cis-reporter transcription, actives raise or lower the signal
Outline: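 Transient MRTU transfection of HepG2, 24 h compound exposure. Readout: reporter transcripts via RT-PCR and capillary electrophoresis, fluorescence. Bidirectional fit vs DMSO.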

[4] = target: Nuclear receptor subfamily 1 group I member 3 (Homo sapiens) (UniProt Q14994); experiment: ATG_CAR_TRANS: Attagene TRANS-FACTORIAL HepG2 Assay for human Constitutive Androstane Receptor (CAR) (AID 2282969; active means hit-call score of the fitted dose curve at least 0.9, where 1 is the maximum;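 further: activators raise reporter mRNA above DMSO so AC50 marks induction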); settings: HepG2 Attagene TRANS-FACTORIAL CAR reporter
Sequence of Nuclear receptor subfamily 1 group I member 3 (Homo sapiens) (Q14994 whole entry, looked up, the tested form may be a part): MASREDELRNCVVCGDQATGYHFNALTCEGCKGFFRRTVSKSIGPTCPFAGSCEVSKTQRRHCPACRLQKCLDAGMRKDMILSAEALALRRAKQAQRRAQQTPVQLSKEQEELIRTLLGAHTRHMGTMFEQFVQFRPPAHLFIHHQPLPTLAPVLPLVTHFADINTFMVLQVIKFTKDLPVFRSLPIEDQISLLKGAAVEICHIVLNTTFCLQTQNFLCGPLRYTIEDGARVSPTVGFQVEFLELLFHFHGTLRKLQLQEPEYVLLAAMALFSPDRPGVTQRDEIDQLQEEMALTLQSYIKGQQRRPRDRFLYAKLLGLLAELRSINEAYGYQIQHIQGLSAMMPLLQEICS
Outline: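 Transiently transfected HepG2, multiplex TRANS reporters (CAR-Gal4 chimera driving GAL4-UAS reporter). 24 h dosing. Readout: reporter transcript by RT-PCR + capillary electrophoresis, fluorescence intensity; positive direction vs DMSO.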

[5] = target: Estrogen receptor (Homo sapiens) (UniProt P03372); experiment: ATG_ERa_TRANS: Attagene TRANS-FACTORIAL HepG2 Assay for human Estrogen Receptor alpha (ERa) (AID 2282970; active means hit-call score of the fitted dose curve at least 0.9, where 1 is the maximum); settings: HepG2 Attagene TRANS ERa GAL4 reporter, mRNA
Sequence of Estrogen receptor (Homo sapiens) (P03372 whole entry, looked up, the tested form may be a part): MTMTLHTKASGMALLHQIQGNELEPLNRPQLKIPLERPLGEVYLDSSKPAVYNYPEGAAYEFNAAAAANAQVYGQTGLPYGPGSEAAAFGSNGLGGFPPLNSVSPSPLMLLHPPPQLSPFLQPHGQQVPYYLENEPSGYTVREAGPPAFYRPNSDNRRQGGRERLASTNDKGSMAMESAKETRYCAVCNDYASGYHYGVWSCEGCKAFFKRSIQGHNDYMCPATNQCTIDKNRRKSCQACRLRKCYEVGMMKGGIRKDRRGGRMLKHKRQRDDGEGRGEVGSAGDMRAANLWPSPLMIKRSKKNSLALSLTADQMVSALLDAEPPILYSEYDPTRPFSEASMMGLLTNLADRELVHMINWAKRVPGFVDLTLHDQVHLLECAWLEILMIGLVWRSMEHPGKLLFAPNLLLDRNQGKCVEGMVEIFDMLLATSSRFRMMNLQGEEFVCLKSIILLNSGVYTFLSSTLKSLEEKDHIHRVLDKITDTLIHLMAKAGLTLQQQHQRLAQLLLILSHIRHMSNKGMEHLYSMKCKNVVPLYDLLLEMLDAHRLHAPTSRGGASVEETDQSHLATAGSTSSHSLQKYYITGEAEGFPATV
Outline: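 Transfected HepG2 cells carrying GAL4-UAS-driven reporter units were dosed for 24 hours. Total RNA was reverse-transcribed, reporter sequences PCR-amplified, FAM-labelled, HpaI-digested and resolved by capillary electrophoresis. Increases over DMSO control defined activity.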

[6] = target: X-box-binding protein 1 (Homo sapiens) (UniProt P17861); experiment: ATG_Xbp1_CIS: Attagene CIS-FACTORIAL HepG2 Assay for human X-box Binding Protein 1 (XBP1) (AID 2282972); settings: HepG2 XBP1 cis-element reporter, Attagene multiplex; actives raise or lower the signal
Sequence of X-box-binding protein 1 (Homo sapiens) (P17861 whole entry, looked up): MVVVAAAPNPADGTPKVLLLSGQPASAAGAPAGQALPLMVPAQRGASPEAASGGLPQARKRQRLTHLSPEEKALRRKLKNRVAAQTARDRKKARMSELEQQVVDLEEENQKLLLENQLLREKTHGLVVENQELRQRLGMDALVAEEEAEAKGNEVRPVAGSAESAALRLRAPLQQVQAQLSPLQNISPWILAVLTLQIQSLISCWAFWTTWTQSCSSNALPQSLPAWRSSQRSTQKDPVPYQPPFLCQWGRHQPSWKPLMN
Outline: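 Reporter transcripts were quantified by RT-PCR with fluorescent primer extension and capillary electrophoresis after 24 h chemical exposure. Cells: transiently transfected HepG2 carrying cis-regulated reporter constructs; data fitted bidirectionally relative to DMSO.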

[7] = target: Androgen receptor (Homo sapiens) (UniProt P10275); experiment: ATG_AR_TRANS: Attagene TRANS-FACTORIAL HepG2 Assay for human Androgen Receptor (AR) (AID 2282973; active means hit-call score of the fitted dose curve at least 0.9, where 1 is the maximum); settings: HepG2 Attagene TRANS-FACTORIAL AR reporter transcription
Sequence of Androgen receptor (Homo sapiens) (P10275 whole entry, looked up, the tested form may be a part): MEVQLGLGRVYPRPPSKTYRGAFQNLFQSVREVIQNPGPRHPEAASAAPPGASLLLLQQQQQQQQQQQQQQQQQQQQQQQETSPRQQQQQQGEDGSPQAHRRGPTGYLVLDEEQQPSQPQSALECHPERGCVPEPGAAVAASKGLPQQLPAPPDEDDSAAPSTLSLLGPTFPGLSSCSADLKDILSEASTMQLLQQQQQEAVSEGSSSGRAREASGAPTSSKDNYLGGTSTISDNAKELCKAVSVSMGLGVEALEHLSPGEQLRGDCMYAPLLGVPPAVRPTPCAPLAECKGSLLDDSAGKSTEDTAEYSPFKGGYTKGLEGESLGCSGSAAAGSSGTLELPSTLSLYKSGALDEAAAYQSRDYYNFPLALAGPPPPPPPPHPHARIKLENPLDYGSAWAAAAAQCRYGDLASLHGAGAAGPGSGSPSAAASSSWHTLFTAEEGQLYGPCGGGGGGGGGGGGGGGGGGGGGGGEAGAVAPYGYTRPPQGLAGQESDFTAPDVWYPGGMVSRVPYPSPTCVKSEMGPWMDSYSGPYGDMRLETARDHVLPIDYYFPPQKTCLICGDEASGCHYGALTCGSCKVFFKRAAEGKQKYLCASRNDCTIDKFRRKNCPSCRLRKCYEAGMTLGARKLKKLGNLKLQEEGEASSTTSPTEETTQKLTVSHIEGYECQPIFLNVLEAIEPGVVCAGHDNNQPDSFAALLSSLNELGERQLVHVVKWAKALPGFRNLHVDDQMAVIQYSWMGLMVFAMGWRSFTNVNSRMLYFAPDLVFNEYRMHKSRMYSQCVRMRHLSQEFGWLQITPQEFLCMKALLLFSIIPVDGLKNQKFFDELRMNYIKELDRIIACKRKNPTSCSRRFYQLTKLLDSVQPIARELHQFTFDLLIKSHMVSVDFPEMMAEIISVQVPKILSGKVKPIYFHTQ
Outline: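 Transfected HepG2, 24 h treatment, chimeric NR-Gal4 driving GAL4-UAS reporters. mRNA induction by RT-PCR/capillary electrophoresis fluorescence; DMSO as negative control and baseline.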

[8] = ATG_M_19_TRANS: Attagene TRANS-FACTORIAL HepG2 Assay for M19 Transcription Factor (Internal Marker) (AID 2282974; active means hit-call score of the fitted dose curve at least 0.9, where 1 is the maximum); settings: HepG2 Attagene TRANS-FACTORIAL M19 internal marker reporter
Outline: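 HepG2 transiently transfected with GAL4-UAS multiplex reporter constructs, exposed 24 h; reporter RNA quantified by RT-PCR, 6-FAM labeling, HpaI digestion and capillary electrophoresis; internal background marker fitted upward versus DMSO.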

[9] = target: Steroid hormone receptor ERR1 (Homo sapiens) (UniProt P11474); experiment: ATG_ERRa_TRANS: Attagene TRANS-FACTORIAL HepG2 Assay for human Estrogen-Related Receptor alpha (ERRa) (AID 2282971; active means hit-call score of the fitted dose curve at least 0.9, where 1 is the maximum); settings: HepG2 Attagene TRANS reporter, ERRa transactivation
Sequence of Steroid hormone receptor ERR1 (Homo sapiens) (P11474 whole entry, looked up, the tested form may be a part): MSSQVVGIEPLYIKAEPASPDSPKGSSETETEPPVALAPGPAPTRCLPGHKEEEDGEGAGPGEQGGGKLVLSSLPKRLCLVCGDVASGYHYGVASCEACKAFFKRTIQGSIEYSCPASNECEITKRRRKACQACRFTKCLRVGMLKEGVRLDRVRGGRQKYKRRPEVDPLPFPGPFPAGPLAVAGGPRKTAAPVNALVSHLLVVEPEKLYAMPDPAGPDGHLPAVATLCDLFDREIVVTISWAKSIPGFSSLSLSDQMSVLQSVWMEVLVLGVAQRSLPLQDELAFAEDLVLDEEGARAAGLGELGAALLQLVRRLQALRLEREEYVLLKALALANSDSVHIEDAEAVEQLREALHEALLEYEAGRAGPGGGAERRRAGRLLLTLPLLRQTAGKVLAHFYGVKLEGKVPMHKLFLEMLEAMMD
Outline: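 HepG2 cells were transiently transfected with multiple GAL4-UAS reporter units, then dosed with compound for 24 h. Total RNA was reverse-transcribed, reporter cDNA PCR-amplified and fluorescently labelled, and fragments resolved by capillary electrophoresis; induction was compared with DMSO.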

[10] = ATG_Hpa5_TRANS: Attagene TRANS-FACTORIAL HepG2 Assay for human GAL4-Hpa5 Hepatocyte Transcription Factor Basal Promoter (AID 2282975; active means hit-call score of the fitted dose curve at least 0.9, where 1 is the maximum;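 further: hits are increases in reporter mRNA over DMSO baseline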); settings: HepG2 Attagene GAL4-Hpa5 transcription reporter
Protocol: ATG_TRANS is a cell-based, multiplexed-readout assay that uses HepG2, a human liver cell line, with measurements taken at 24 hours after chemical dosing in a 24-well plate.ATG_Hpa5_TRANS is one of 30 assay component(s) measured or calculated from the ATG_TRANS assay. It is designed to make measurements of mRNA induction, a form of inducible reporter, as detected with fluorescence intensity signals by Reverse transcription polymerase chain reaction (RT-PCR) and Capillary electrophoresis technology.Data from the assay component ATG_Hpa5_TRANS was analyzed into 1 assay endpoint. This assay endpoint, ATG_Hpa5_TRANS, was analyzed in the positive analysis fitting direction relative to DMSO as the negative control and baseline of activity. […] Furthermore, this assay endpoint can be referred to as a secondary readout, because this assay has produced multiple assay endpoints where this one serves a background control function. […]
Human liver HepG2 cells are transiently transfected with multiple reporter transcription units (MRTUs) in 6-well plates using FuGene 6 reagent (Roche; 3 ml FuGene/1 mg DNA). […] A major difference between the CIS and TRANS system is that in CIS activities of endogenous TFs are measured, whereas the TRANS assay evaluates changes in activities of exogenous, chimeric NR-Gal4 proteins. […]

Measured: AC50

COc1ccc(O)c(C(C)(C)C)c1
inactive: [1] | [2] | [4]
active: [3] 58.7 µM | [5] 31.5 µM | [6] 100 µM

CCNc1nc(NC(C)C)nc(SC)n1
active: [3] 50 µM
not listed: [5] | [9] | [10]
inactive: all other assays above

Cc1ccccc1CO[C@@H]1C[C@@]2(C(C)C)CC[C@]1(C)O2
inactive: [1] | [2] | [4] | [6]
active: [3] 21.4 µM

CN(C)CCO
not listed: [5] | [7] | [10]
inactive: all other assays above

Sc1ccccc1
inactive: [1] | [2] | [3] | [4] | [6] | [8]
active: [3] 27.1 µM | [5] 27.1 µM and 42.2 µM

O=S(=O)(O)C(F)(F)C(F)(F)C(F)(F)C(F)(F)F
inactive: [1] | [2] | [3] | [6] | [8]

C=CC(=O)NCNC(=O)C=C
inactive: [1] | [2] | [3] | [6] | [7]

CCSC(=O)N(CC)C1CCCCC1
inactive: [1] | [2] | [5] | [6] | [8]
active: [3] 18.1 µM

N#Cc1ccc(N(CC(N)=O)CC(F)(F)F)cc1C(F)(F)F
inactive: [1] | [2] | [3] | [5] | [6] | [8]

NS(=O)(=O)C(F)(F)C(F)(F)C(F)(F)C(F)(F)C(F)(F)C(F)(F)C(F)(F)C(F)(F)F
active: [5] 25.8 µM and 7.34 µM and 5.15 µM | [6] 41.7 µM and 39.9 µM and 50 µM
inactive: [1] | [2] | [4] | [8]

CCCN(CCC)N=O
inactive: [1] | [2] | [3] | [5] | [6]

CCC(C)(CC)c1cc(NC(=O)c2c(OC)cccc2OC)on1
active: [3] 0.977 µM
inactive: [1] | [2] | [6] | [8] | [10]

O=NN(c1ccccc1)c1ccccc1
inactive: [1] | [2] | [6]
active: [5] 23.6 µM

Cc1cc2c3c(c1)C(c1ccccc1)=N[C@@H](NC(=O)c1ccncc1)C(=O)N3CC2
active: [3] 5.69 µM | [6] 100 µM
inactive: [1] | [2] | [5] | [8]

CC1=C2C[C@H]3[C@@H](CC=C4C[C@@H](O)CC[C@@]43C)[C@@H]2CC[C@]12O[C@@H]1C[C@H](C)CN[C@H]1[C@H]2C
inactive: [1] | [2] | [3] | [5] | [6]

C[C@]12CCC(=O)C=C1CC[C@@H]1[C@@H]2CC[C@]2(C)C(=O)CC[C@@H]12
active: [5] 65.1 nM and 9.14 nM and 9.25 nM
inactive: [1] | [2] | [6]

CCC(C)(c1ccc(O)cc1)c1ccc(O)cc1
active: [6] 54.8 µM and 52.7 µM and 16.7 µM
inactive: [1] | [2] | [4] | [6] | [8]

Clc1ccc(C(Cl)(Cl)Cl)cc1
inactive: [1] | [2] | [9] | [6]

O=C(NC(=O)c1cc(F)c(F)cc1Cl)Nc1cc(F)ccc1N1CCC(C(=O)O)CC1
inactive: [1] | [2] | [3] | [6] | [8]

Nn1cnnc1
active: [5] 26 µM
inactive: [1] | [2] | [3] | [6]

ClC1=C(Cl)[C@]2(Cl)[C@@H]3[C@@H](Cl)[C@H]4O[C@H]4[C@@H]3C1(Cl)C2(Cl)Cl
inactive: [1] | [2] | [3] | [5]
active: [6] 36.5 µM

CCCCCCOC(=O)c1ccccc1C(=O)OCCCCCC
inactive: [1] | [2] | [4] | [5] | [6]

CCCCCCCCCC[N+](C)(C)CCCCCCCCCC
inactive: [1] | [2] | [5] | [6]
active: [3] 8.67 µM

O=C(N[C@H]1CN2CCC1CC2)c1cc2ccoc2cn1
inactive: [1] | [2] | [3] | [5] | [6]

Cc1ccc(O)c(C)c1
inactive: [1] | [2] | [5] | [9] | [6] | [8]

C=CC(N)=O
inactive: [1] | [2] | [9] | [6]
active: [3] 100 µM

O=C(NC(=O)c1c(F)cccc1F)Nc1cc(Cl)c(OC(F)(F)C(F)F)c(Cl)c1
inactive: [1] | [2] | [4] | [5] | [6] | [7]

ClC1=C(Cl)[C@]2(Cl)[C@@H]3[C@@H]4C[C@@H]([C@H]5O[C@@H]45)[C@@H]3[C@@]1(Cl)C2(Cl)Cl
inactive: [1] | [2] | [6]
active: [3] 17.6 µM | [5] 5.89 µM

CC#Cc1cc(C)nc(Nc2ccccc2)n1
active: [3] 65.6 µM
inactive: [1] | [2] | [6]

Cc1cccc(C)c1N
inactive: [1] | [2] | [6]

c1ccc(-c2ccccc2)cc1
inactive: [1] | [2] | [5] | [6] | [7] | [8]

CN(C)c1nc(=O)n(C2CCCCC2)c(=O)n1C
inactive: [1] | [2] | [3] | [5] | [6] | [10]

Cc1cc(O)ccc1Cl
active: [5] 40.4 µM
inactive: [1] | [2] | [3] | [6] | [8]

C1CC2OC2CC1C1CO1 (stereo unspecified)
inactive: [1] | [2] | [3] | [6] | [8]

CCOCCOC(C)=O
inactive: [1] | [2] | [3] | [6]

COS(=O)(=O)OC
inactive: [1] | [2] | [3] | [6]

O=C(O)C(F)(F)C(F)(F)C(F)(F)C(F)(F)C(F)(F)F
inactive: [1] | [2] | [3] | [6] | [8]

Oc1ccc(Cl)cc1Cl
active: [5] 64 µM
inactive: [1] | [2] | [3] | [6]
